# According to PubChem BioAssay:
# Several values for one entry are separate records, joined by “and”; a condition that tells them apart may be missing. Equal values may be shown once. Activity calls are given as the source filed them. Unless noted, no rule for the calls is given here.
# How the values were obtained:
# [1] = liver-stage malaria parasite growth inhibition, primary screen, cell-based, HepG2, luciferase luminescence, HepG2 viability (AID 624349; in the data active = parasite load remaining mostly below about 12%, no sharp cut-off; inactive = mostly above about 10%;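 also: 100% = mean of DMSO negative control wells on the same plate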); settings: P. berghei liver stage in HepG2, luciferase luminescence, concentration not given here; parasite load remaining: stronger effect = lower value; viability: measured here: HepG2 viability without parasites
# [2] = kinase inhibitors against Plasmodium liver-stage infection, cell-based, known kinase inhibitor set, luminescence, hepatoma host viability (AID 624392); settings: Plasmodium liver stage in hepatoma cells, luciferase luminescence, concentration not given here; liver cell % of control: measured here: host liver cell viability; parasite % of control: stronger effect = lower value;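 also: infected cells incubated roughly two days before readout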
# [3] = Cy5 fluorescence interference with SSB-bound oligo, artefact control for HCV NS3 helicase inhibitor project, biochemical, NIH Clinical Collection, E. coli SSB (AID 743268)
# [4] = tested on: Hepatitis C virus NS3 helicase; test: HCV NS3 helicase inhibitors, primary screen, biochemical, fluorescence polarization, NIH Clinical Collection (AID 743270); settings: NS3 helicase binding to Cy5-dT15 DNA, stronger effect = higher value, concentration not given here
# [5] = target: Single-stranded DNA-binding protein (Escherichia coli (strain K12)) (UniProt P0AGE0); test: E. coli SSB displacement from DNA, counter-screen for HCV NS3 helicase inhibitor project, biochemical, fluorescence polarization, NIH Clinical Collection (AID 743271; in the data active = inhibition above about 28%); settings: stronger effect = higher value, concentration not given here
# [6] = fluorescence interference in NS3h assay format, artefact control for HCV NS3 helicase inhibitor project, biochemical, NIH Clinical Collection (AID 743272); settings: fluorescence interference counterscreen, stronger effect = lower value;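 also: HCV NS3 helicase with a Cy5 labelled single stranded DNA probe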
smiles,measurement,setting,value
N#Cc1cnc2cnc(NCc3cccnc3)cc2c1NC1CCCCCC1,parasite load remaining,[1],36% (inactive)
same,viability,[1],65.1%
O=C(Nc1ccc(-c2csc(Nc3ccccc3)n2)cc1)c1cccc(C(F)(F)F)c1,liver cell % of control,[2],99.8%
same,parasite % of control,[2],99.4% (inactive)
CSc1nc(-c2ccnc(NC(C)c3ccccc3)c2)c(-c2ccc(F)cc2)[nH]1 (centres undefined),parasite load remaining,[1],53.6% (inactive)
same,viability,[1],77.8%
Cc1nc(N)sc1-c1ccnc(Nc2cccc([N+](=O)[O-])c2)n1,parasite load remaining,[1],60.6% (inactive)
same,viability,[1],87.6%
CC(=O)NC1SCCC1=O (centres undefined),parasite load remaining,[1],139% (inactive)
same,viability,[1],87.1%
CCN1CCN(Cc2ccc(NC(=O)c3ccc(C)c(NC(=O)c4cc(-c5ccc(Br)cc5)n[nH]4)c3)cc2C(F)(F)F)CC1,liver cell % of control,[2],90.4%
same,parasite % of control,[2],208% (inactive)
CCN1CCN(Cc2ccc(NC(=O)c3cc(NC(=O)c4cncc(-c5cccs5)c4)cc(OC)c3)cc2C(F)(F)F)CC1,liver cell % of control,[2],101%
same,parasite % of control,[2],88.5% (inactive)
Cc1ccc(C(=O)Nc2cccc(C(F)(F)F)c2)cc1NC(=O)c1c[nH]c2cc(C(F)(F)F)ccc2c1=O,liver cell % of control,[2],97.9%
same,parasite % of control,[2],25.1% (inactive)
CCN1CCN(Cc2ccc(NC(=O)c3ccc(C)c(C=Cc4cnc(Nc5cc(N6CCNCC6)nc(C)n5)cn4)c3)cc2C(F)(F)F)CC1,liver cell % of control,[2],96.8%
same,parasite % of control,[2],369% (inactive)
O=C(Nc1ccncc1)Nc1c(Cl)cc(Cl)cc1Cl,parasite load remaining,[1],41.9% (inactive)
same,viability,[1],65.2%
CN(C)CC=CC(=O)Nc1cccc(-c2c[nH]c3ncnc(Oc4ccc(NC(=O)CC(=O)Nc5ccc(F)cc5)cc4F)c23)c1,liver cell % of control,[2],96.3%
same,parasite % of control,[2],155% (inactive)
O=C1NC(=O)C(c2cn(CCCn3ccnc3)c3ccccc23)=C1Nc1ccccc1,parasite load remaining,[1],35% (inactive)
same,viability,[1],61.8%
NC(=O)Nc1sc(-c2ccccc2)cc1C(N)=O,parasite load remaining,[1],55.2% (inactive)
same,viability,[1],90.8%
same,liver cell % of control,[2],111%
same,parasite % of control,[2],316% (inactive)
CC[C@H]1OC(=O)[C@H](C)C(=O)[C@H](C)[C@@H](O[C@@H]2O[C@H](C)C[C@H](N(C)C)[C@H]2O)[C@](C)(OC)C[C@@H](C)C(=O)[C@H](C)[C@@H]2N(CCCCn3cnc(-c4cccnc4)c3)C(=O)O[C@@]21C,parasite load remaining,[1],32.3% (inactive)
same,viability,[1],63.9%
same,fluorescence ratio,[3],0.97 (inactive)
same,inhibition,[4],-9.83% (inactive)
same,inhibition,[5],1.18% (inactive)
same,fluorescence ratio,[6],0.92 (inactive)
CC(C)n1cnc2c(N(C)c3ccccc3)nc(N(CCN(C)C)Cc3ccccc3)nc21,liver cell % of control,[2],84.5%
same,parasite % of control,[2],24.1% (inactive)
COc1cc(NC(=O)c2csc(N)n2)cc(C(=O)Nc2cccc(C(F)(F)F)c2)c1,liver cell % of control,[2],88.9%
same,parasite % of control,[2],39.6% (inactive)
CC(C)C(CO)Nc1nc(Nc2ccc(Cl)c(C(=O)O)c2)c2ncn(C(C)C)c2n1 (centres undefined),liver cell % of control,[2],94.7%
same,parasite % of control,[2],116% (inactive)
C=CC(=O)Nc1ccc(CN2C(=O)N(c3c(Cl)c(OC)cc(OC)c3Cl)Cc3cnc(NCCCCN(CC)CC)nc32)cc1,liver cell % of control,[2],96.7%
same,parasite % of control,[2],227% (inactive)
CCN1CCN(Cc2ccc(NC(=O)c3ccc(C)c(NC(=O)c4ccnnc4)c3)cc2C(F)(F)F)CC1,liver cell % of control,[2],104%
same,parasite % of control,[2],100% (inactive)
CN(c1ccccc1CNc1nc(Nc2ccc3c(c2)CC(=O)N3)ncc1C(F)(F)F)S(C)(=O)=O,liver cell % of control,[2],53.6% and 51.8% and 95%
same,parasite % of control,[2],7.61% (inactive) and 53% (inactive) and 167% (inactive)
COc1cc(Nc2ccccn2)cc(C(=O)Nc2cccc(C(F)(F)F)c2)c1,liver cell % of control,[2],92.4%
same,parasite % of control,[2],74.9% (inactive)
Nc1cnc(CNc2ccccc2Cl)cn1,liver cell % of control,[2],100%
same,parasite % of control,[2],136% (inactive)
Cc1nc(Nc2cnc(C=Cc3cc(C(=O)Nc4cccc(C(F)(F)F)c4)ccc3C)cn2)cc(N2CCNCC2)n1,liver cell % of control,[2],92.4%
same,parasite % of control,[2],144% (inactive)
CCN1CCN(Cc2ccc(NC(=O)c3ccc(C)c(NC(=O)CC4NC(=O)C(Cc5ccccc5)NC4=O)c3)cc2C(F)(F)F)CC1 (centres undefined),liver cell % of control,[2],105%
same,parasite % of control,[2],114% (inactive)
Cc1ccc(C(=O)Nc2cccc(C(F)(F)F)c2)cc1Nc1ccccn1,liver cell % of control,[2],95%
same,parasite % of control,[2],54.6% (inactive)
Cc1ccc(C(=O)Nc2cccc(C(F)(F)F)c2)cc1Nc1ncnc2nc[nH]c12,liver cell % of control,[2],108%
same,parasite % of control,[2],64.6% (inactive)
CCN1CCN(Cc2ccc(C(=O)Nc3ccc(C)c(NCc4cnc(NC(=O)OC)cn4)c3)cc2C(F)(F)F)CC1,liver cell % of control,[2],105%
same,parasite % of control,[2],107% (inactive)
CCN1CCN(Cc2ccc(NC(=O)c3ccc(C)c(NC(=O)c4nccn4C)c3)cc2C(F)(F)F)CC1,liver cell % of control,[2],101%
same,parasite % of control,[2],90.4% (inactive)
C=CC(=O)Nc1cccc(Oc2cc(Cl)nc3[nH]ccc23)c1,liver cell % of control,[2],101%
same,parasite % of control,[2],63.5% (inactive)
